Laboratory results: PubChem BioAssay AID588405 (Sanford-Burnham Center for Chemical Genomics, 2011)
About 6,200 (1.7%) of roughly 360,000 compounds were called active. For the sample, actives were picked, then their nearest neighbours and some compounds at random. Unmarked numbers belong to inactive results.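 The calls were made as follows: active = inhibition of at least 50% at 20 µM; inactive = the rest.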

Test: inhibition of PEG-3 promoter activity – cell-based, HeLa, luciferase luminescence, primary screen (AID 588405)
Details: HeLa PEG-Prom luciferase reporter, overnight, at 20 µM, hits give high values

Structure (SMILES)	inhibition
O=C(Cc1ncc(C(F)(F)F)cc1Cl)Nc1cccc(Br)c1	3.22%
O=C(Cc1ccc(NC(=O)C2CCCN(C(=O)CCc3ccccc3)C2)cc1)Nc1ccc(C(=O)N2CCOCC2)cc1 (centres undefined)	-12.9%
CC1(Cc2ccccc2C#N)C(=O)Nc2ccc(-c3ccc4[nH]ccc4c3)cc21 (centres undefined)	14.4%
COc1ccccc1NC(=O)CC(NCCN(C)C)C(=O)O (centres undefined)	6.79%
COc1ccc(-c2cc(C(F)(F)F)nc(S(C)(=O)=O)n2)cc1OC	104% (active)
Cc1ccc(OCC(=O)c2cc(C)n(Cc3ccco3)c2C)c([N+](=O)[O-])n1	55.6% (active)
COc1ccc(CCNC(=O)CN(c2ccccc2)S(C)(=O)=O)cc1OC	18.5%
CC(C)CN(C(=O)COC(=O)c1ccc2ccccc2c1)c1c(N)n(Cc2ccccc2)c(=O)[nH]c1=O	86.1% (active)
CCNC(=O)C1(C)CCCN(C(=O)c2ccc3ccccc3n2)C1 (centres undefined)	-7.45%
CCN(CC)CCN(C(=O)c1ccc2c(c1)CCCC2)c1nc2c(OC)cccc2s1	-7.74%
CCCNC(=O)c1cc(C2CCCCN2C(=O)OC)on1 (centres undefined)	8.59%
COc1ccc(NC(=O)C2Cc3c(-c4ccc5c(c4)OCO5)ccnc3O2)cn1 (centres undefined)	21.4%
O=C(CSc1nc(Nc2ccccc2)nc(N2CCOCC2)n1)Nc1cc(Cl)ccc1O	86.5% (active)
COc1cccc(-c2cccc(NC(=O)C3CCN(C4CCC4)CC3)c2)c1	9.5%
COC(=O)C1=C(C)N(C(C)c2ccccc2)C(=O)/C1=C\c1ccco1 (centres undefined)	12.2%
CCn1cc(CN2CCC(C(=O)Nc3cccc(-c4cccc(Cl)c4)c3)CC2)c(C)n1	105% (active)
Fc1cccc(Cc2c(-c3cccc(Cl)c3)nc3ccc(Br)cn23)c1	-153%
CCCc1nc(N2CCN(C)CC2)c2sc(=S)n(-c3ccccc3)c2n1	30.8%
O=C(CSc1ncnc2scc(-c3ccccc3)c12)NCc1ccc2c(c1)OCO2	26.7%
c1ccc(C[C@H]2CNCCN2CCC23CC4CC(CC(C4)C2)C3)cc1	96.8% (active)
CC1(C(=O)Nc2ccc3c(c2)OCCO3)CCN1C(=O)Cc1cc(F)ccc1F (centres undefined)	2.13%
CCOc1cc(-c2conc2N)cc(OCC)c1OCC	10.1%
CC(C)COC(=O)C1C2C=CC3(CN(C(C)c4ccc(Br)cc4)C(=O)C13)O2 (centres undefined)	6.1%
CC1(C(=O)NS(=O)(=O)c2cccc(F)c2)CCN1C(=O)Cc1ccc(Cl)cc1Cl (centres undefined)	-4.9%
COc1cccc(NC(=O)CN(C)C(C)C(=O)Nc2ccc(C#N)cc2)c1 (centres undefined)	20%
O=C(NCc1cccnc1)c1cc(C2CCCCN2C(=O)CCc2ccccc2)on1 (centres undefined)	-5.2%
COCCNC(=O)C1CCCN(Cc2ccccc2Cl)CC1 (centres undefined)	5.2%

Structure (SMILES)	inhibition
Cc1cc(=O)oc2c3c(cc(OCC(=O)NCC(O)c4ccccc4)c12)OC(C)(C)CC3 (centres undefined)	12.4%
Cc1c(NC(=O)CSc2cccc3cccnc23)c(=O)n(-c2ccccc2)n1C	23.3%
CCCC(=O)N1CCC1(C)C(=O)Nc1ccc(-n2cncn2)cc1 (centres undefined)	5.62%
COC(=O)Cc1ccc(OC2(C)CCN(Cc3ccc4c(c3)OCCO4)C2)cc1 (centres undefined)	-18.6%
CC1(C(=O)NS(=O)(=O)c2ccc(Cl)cc2)CCN1C(=O)CC1CCCC1 (centres undefined)	8.85%
CSCC[C@H](NC(=O)CCCn1nnc2ccccc2c1=O)C(=O)O	4.76%
O=C(Nc1cccc(-c2cscn2)c1)C1CCN(Cc2ccsc2)CC1	5.06%
COc1ccccc1N(C)S(=O)(=O)c1ccc(Cl)c(C(=O)N2CCC(C(N)=O)CC2)c1	-7.62%
OCCN1CCN(C(=S)c2ccc(-c3ccccc3)cc2)CC1	51.7% (active)
CC1CC(=O)Nc2ccccc2N1S(=O)(=O)c1cccs1 (centres undefined)	10.5%
NC(=O)c1ccc(NC(=O)COC(=O)C(Cc2ccccc2)NC(=O)c2ccccc2)cc1 (centres undefined)	-2.3%
CCN(CC)CCN(C(=O)c1cc(Cl)sc1Cl)c1nc2cc3c(cc2s1)OCO3	-57.9%
Cc1csc(NC(=O)CSc2nc(=O)cc(N)n2-c2ccc(F)cc2)n1	1.12%
Cc1cccc(CN2CCN(C3CN(Cc4cn(Cc5ccccc5F)nn4)S(=O)(=O)C3)CC2)c1 (centres undefined)	-6.63%
O=[N+]([O-])c1ccccc1/C=C/CN1CCC(O)CC1	10.2%
COC(=O)Cc1cnc(NC(=O)CSc2nc(C(C)C)cc(=O)[nH]2)s1	1.1%
O=S(=O)(c1ccccc1)N1CCc2ccccc21	5.92%
CCCS(=O)(=O)NC(=O)C1(C)CCN(C(=O)c2sccc2C)C1 (centres undefined)	-4.46%
Cc1nnc(N/N=C/c2ccccn2)[nH]c1=O	62% (active)
COc1ccc(-c2cc(C(=O)N(C)CC(=O)Nc3ccccc3Cl)c3ccccc3n2)cc1OC	43.6%
CCCCOc1ccc(N(CC(=O)NC(C)C)C(=O)CCC(=O)Nc2ccccn2)cc1	-4.29%
NCCCNC(=S)NCCCN(Cc1ccc(Cl)cc1)c1ccc(Br)cn1	85.8% (active)
O=C(Nc1ccc(F)cc1)Nc1nnc([C@H]2C[C@H](O)[C@@H](CO)O2)s1	-5.07%
COc1ccc2c(c1OC)C(=O)OC2Nc1nc(-c2ccccc2)cs1 (centres undefined)	104% (active)
CSc1nc(-c2ccccc2)nc(C(Cl)Cl)n1	98.3% (active)
CCC1(C)Cc2c(sc3nnn(CC(=O)Nc4ccc(Cl)cc4)c(=O)c23)CO1 (centres undefined)	11.2%
CC(C#N)OC(=O)c1cccnc1SCC(=O)Nc1ccc2c(c1)OCO2 (centres undefined)	-92%
